Bioassay records: PubChem BioAssay, several laboratories
A selection: hits, their analogues and other compounds. The true share with any hit is near 1.3%.
NPR2 activator: GC-B (human) receptor activation; HEK293-GC-B cells, CNP EC30, cGMP TR-FRET; 0% at EC30 CNP, 100% saturating CNP; activation, % at 10 µM; 370,000 tested, 0.11% active;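 active = activation at 10 µM reaching about 35% in either raw or pattern-adjusted values, limit read from the data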
NPR1 activator: GC-A (human) enzyme activation; P16066; HEK293 GC-A cells, cGMP TR-FRET, EC30 ANP; 0% at EC30 ANP, 100% saturating ANP; activation, % at 10 µM; 370,000 tested, 0.14% active; AID 1671463; in the data active = activation above about 40%
ADAM10 inh: inhibits human ADAM10 | O14672 | recombinant ADAM10, EDANS/DABCYL FRET peptide cleavage, 3 h | inhibition, % at 7 µM | 370,000 tested, 0.62% active | AID 720582;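 active = inhibition above a per-campaign cutoff equal to the mean of compounds falling between control-based bounds plus 3 SD, cut at about 20% in these data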
ADAM17 inh: inhibits human ADAM17. P78536. recombinant ADAM17, EDANS/DABCYL FRET peptide cleavage. inhibition, % at 6.95 µM. 370,000 tested, 0.83% active;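 active = inhibition above the mean of compounds lying between control limits plus 3 SD, set per campaign, cut at about 8.5% in these data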
Target sequence (P78536 215-824 limits assumed): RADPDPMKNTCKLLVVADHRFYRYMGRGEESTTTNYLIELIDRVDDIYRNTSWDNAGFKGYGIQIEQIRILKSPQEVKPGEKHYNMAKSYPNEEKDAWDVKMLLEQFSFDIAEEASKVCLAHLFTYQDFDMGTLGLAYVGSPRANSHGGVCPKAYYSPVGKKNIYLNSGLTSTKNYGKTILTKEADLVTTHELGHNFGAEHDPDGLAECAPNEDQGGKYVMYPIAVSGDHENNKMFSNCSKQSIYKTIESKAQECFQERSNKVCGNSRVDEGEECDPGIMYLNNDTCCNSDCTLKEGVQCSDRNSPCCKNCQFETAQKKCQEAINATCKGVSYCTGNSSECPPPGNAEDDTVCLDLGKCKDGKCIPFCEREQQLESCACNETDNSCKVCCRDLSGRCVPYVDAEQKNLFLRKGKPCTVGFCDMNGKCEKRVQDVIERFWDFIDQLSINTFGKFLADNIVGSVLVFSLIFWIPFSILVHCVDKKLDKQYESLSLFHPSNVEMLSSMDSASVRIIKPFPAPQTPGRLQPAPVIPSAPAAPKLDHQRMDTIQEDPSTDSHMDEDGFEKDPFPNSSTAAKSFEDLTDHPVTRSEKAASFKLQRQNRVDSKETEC
ADAM10 confirm: confirmation of inhibitors of human ADAM10; AID 743208; inhibition, % at 6.95 µM; ADAM10 QFRET peptide cleavage, EDANS fluorescence; 2,100 tested, 1% active; shares compounds with ADAM10 inh;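 active = inhibition above about 20% chosen separately for each screening run, limit read from the data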
ADAM17 ctr: ADAM17 inhibition, counter-screen for ADAM10 exosite hits. 2,100 tested, 0.5% active. shares compounds with ADAM10 inh. AID 743214. inhibition, % at 6.95 µM. ADAM17 QFRET peptide cleavage, EDANS fluorescence;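 active = mean triplicate inhibition above the solvent-only control wells' mean plus 3 SD, cut at about 12% in these data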
ADAM10 counter: counter-screen for ADAM17 exosite inhibitors: inhibitors of human ADAM10. shares compounds with ADAM17 inh. recombinant ADAM10, EDANS/DABCYL FRET peptide cleavage, 3 h. inhibition, % at 6.95 µM. 2,900 tested, 47% active. AID 743256;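 active = mean inhibition over the triplicate runs exceeds the activity threshold set in the earlier primary screen, cut at about 20% in these data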
ADAM17 confirm: confirmation of inhibitors of human ADAM17; shares compounds with ADAM17 inh; recombinant ADAM17, EDANS/DABCYL QFRET peptide cleavage; inhibition, % at 6.95 µM; 2,900 tested, 65% active; AID 743257;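 active = mean inhibition across replicates above the hit cutoff set in the primary screen, cut at about 8.5% in these data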
Hits are given with their value; 0 = inactive; - = not tested or not shown; ! = a repeat was not active.

SMILES	NPR2 activator	NPR1 activator	ADAM10 inh	ADAM17 inh	ADAM10 confirm	ADAM17 ctr	ADAM10 counter	ADAM17 confirm
CC1=C(SCc2ccccc2)C(=O)c2ccccc2C1=O	0	0	0	0	-	-	-	-
COC(=O)c1c(NC(NC(=O)C(C)C)C(Cl)(Cl)Cl)sc2c1CCCC2 (centres undefined)	0	0	22	10	0	0	26	16
COc1ccccc1Cc1c(C(C)(C)C)nc2ccc(C)cn12	0	0	0	0	-	-	-	-
O=C(NCC(F)(F)F)c1cc2c(c(-c3cccc(-c4ccccc4F)c3)n1)[C@@H](CCO)N(C(=O)CC1CC1)C2	0	0	20	10	0	0	0	11
Cc1ccc(CN2CCC[C@]3(N[C@H](c4ccc(C(F)(F)F)cc4)[C@@H]4C(=O)N(Cc5ccccc5)C(=O)[C@@H]43)C2=O)cc1	0	0	20	9.7	0	0	38	22
COC(=O)CCN(c1ccccc1)S(=O)(=O)c1cc(-c2cc(C)no2)ccc1C	0	0	0	0	-	-	-	-
CC(=O)c1cccc(-c2ccnc3c2CC(C(=O)Nc2ccc(Cl)cc2)O3)c1 (centres undefined)	0	0	24.1	8.7	0	0	0	0
COc1ccccc1N(Cc1ccccc1)S(=O)(=O)c1cccc(C(=O)Nc2cccc(C)n2)c1	0	0	22.7	10.0	0	0	0	9.6
O=C(NCc1ccccc1)c1onc(CSc2ccccc2)c1C(=O)NCC1CC1	0	0	25	12	0	0	41	22
CC(C)(C)OC(=O)[C@H](Cc1ccccc1)NC(=O)c1nc[nH]c1C(=O)NCc1ccccc1	0	0	25	12	0	0	31	17
Fc1ccc(N2CCN(c3cnc4ccccc4n3)CC2)cc1	0	0	0	0	-	-	-	-
CCCN1C(=O)/C(=C/c2ccc3c(c2)OCO3)NC1=S	0	0	0	0	-	-	-	-
CCc1nc2ccc(C(=O)Nc3ccc(OC)c(OC)c3)cn2c1N(CC)CCOC	0	0	0	0	-	-	-	-
Cc1cccc(CNc2ncnc3ccc(-c4ccoc4)cc23)c1	0	0	0	0	-	-	-	-
CCN(CC)C(=O)[C@H]1C[C@H](CC(=O)NCc2cccc(C(F)(F)F)c2)C(=O)N2CCc3c([nH]c4ccc(Cl)cc34)[C@]12C	0	0	23	11	0	0	31	13
O=C1CC(c2ccco2)CC(O)=C1C=Nc1cc(Cl)ccc1Cl (centres undefined)	0	0	0	0	-	-	-	-
Cc1ccc(NC(=O)CN(C)C(=O)c2cccnc2Nc2cccc(C(F)(F)F)c2)cc1	0	0	36.5	13.4	0	0	51.7	28.5
CCCCOC(=O)c1ccc(NC(=O)c2c(Cl)ccc(Cl)c2OC)cc1	0	0	22	9.3	0	0	22	14
Clc1ccc2c(-c3ccccc3)nc(-c3cccs3)nc2c1	0	0	0	0	-	-	-	-
Cc1ccc(Sc2ccc(/C=N/O)cc2[N+](=O)[O-])cc1	0	0	27	9.7	0	0	27	15
CC(C)[C@H](N)c1nnc(SCc2ccc(Cl)cc2)o1	0	0	0	0	-	-	-	-
COc1cccc(OC(=O)c2ccccc2)c1OC(=O)c1ccccc1	0	0	27.1	15.2	0	0	0	0
CCCCNS(=O)(=O)c1ccc2nc(SCC(=O)Nc3ccccc3)[nH]c2c1	0	0	22.8	9.1	0	0	0	0
CCOc1cc(N2CCCC2)ccc1[N+](=O)[O-]	0	0	20.2	9.3	0	0	0	0
Nc1cc(OC(=O)c2c(F)cccc2Cl)nn1S(=O)(=O)c1ccccc1	0	0	28.0	11.8	0	0	0	11.2
SMILES	NPR2 activator	NPR1 activator	ADAM10 inh	ADAM17 inh	ADAM10 confirm	ADAM17 ctr	ADAM10 counter	ADAM17 confirm
O=C(c1ccc(Oc2ccc(C(F)(F)F)cc2[N+](=O)[O-])cc1)N1CCOCC1	0	0	0	0	-	-	-	-
CCOc1ccc(NC(=O)CC2C(=O)N(C)C(=S)N2CCCc2ccccc2)cc1 (centres undefined)	0	0	0	0	-	-	-	-
Cn1cccc1C(=O)Nc1ccc(Cl)c(S(=O)(=O)N2CCCCC2)c1	0	0	39.9	16.9	0	0	0	0
O=C(Nc1ccc(F)cc1)C(CCc1ccccc1)N1CCN(c2cccc(C(F)(F)F)n2)CC1 (centres undefined)	0	0	0	0	-	-	-	-
O=CNc1cc(-c2ccc(C(=O)NC3CC3)cc2)cn2c(-c3ccc(F)cc3)cnc12	0	0	0	0	-	-	-	-
Cc1ccc(S(=O)(=O)Nc2ccc(-c3csc(-c4ccccc4)n3)cc2)cc1	0	0	31	15	0	0	24	20
CC(=O)Nc1cccc(-c2ccnc3c2CC(C)(C(=O)Nc2cccc(C(F)(F)F)c2)O3)c1 (centres undefined)	0	0	21	8.7	0	0	0	10
CNC(=O)c1cc(Oc2ccc(NC(=O)Nc3ccc(Cl)c(C(F)(F)F)c3)cc2)ccn1	0	0	25	16	0	0	35	20
COc1ccc(S(=O)(=O)NCCC(=O)N2CCCC2)cc1N(C)S(C)(=O)=O	0	0	0	0	-	-	-	-
C#CCN(C[C@@H]1[C@@H](OC(=O)NC2CCCC2)[C@@H](OC(=O)NC2CCCC2)CN(C(=O)OC(C)C)N1C(=O)OC(C)C)S(=O)(=O)c1ccc(C)cc1	0	0	32.5	15.1	0	0	54.1	21.2
Nc1nc(-c2ccccc2)c(N=Nc2ccccc2Cl)s1	0	0	26	16	0	0	40	25
N#C/C(=N/Nc1ccc([N+](=O)[O-])cc1)C(=N)N1CCCCC1	0	0	0	0	-	-	-	-
Nc1cccc(Oc2c(F)c(F)c(Oc3cccc(N)c3)c(F)c2F)c1	0	0	23.0	9.2	0	0	40.8	20.4
CC(C)(C)OC(=O)NCc1ccc(CNC(=O)c2[nH]cnc2C(=O)NCC(=O)OCc2ccccc2)cc1	0	0	0	0	-	-	-	-
COCc1ccc(C(=O)NC2CCSc3ccccc32)cc1 (centres undefined)	0	0	0	0	-	-	-	-
